# HT1080 IDH1KD tx: HT-1080 IDH1 knockdown cell toxicity (counter line). HT-1080 IDH1 knockdown viability, ATP luminescence, 48 h. Potency, µM (highest dose often 46.1 µM), for the others: at the top dose activity, negative = toxicity, most hits filed as cytotoxic. hit rate 2% among 360,000. AID 686971;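 note: 0% = DMSO wells and -100% = cell-free medium wells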
#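 Luminescent ATP read-out (CellTiter-Glo, 10 min at room temperature) after 48 h compound exposure at 37 °C gave viability of IDH1-knockdown HT-1080 cells. Activity was normalised to DMSO and cell-free wells, then fitted as concentration-response curves.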
# HT1080-NT tox: kills 2HG-producing HT-1080-NT fibrosarcoma cells; HT-1080-NT fibrosarcoma viability, CellTiter-Glo ATP luminescence, 48 h; Potency, µM (doses to about 46.1 µM), without a hit: at the highest dose activity, negative = less viability, most hits filed as cytotoxic; hit rate 1.6% among 360,000; AID 686970;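 note: NT is the 2HG producing partner of a matched IDH1 knockdown line; 0% = DMSO-treated cells and -100% = media-only wells without cells; nearly all actives have a fitted effect of over 55% in size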
#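 A 48-hour cytotoxicity screen used HT-1080-NT cells plated 2 hours before compound delivery. ATP-based CellTiter-Glo luminescence measured viability, normalized to DMSO and no-cell controls.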
# KB-3-1 cytotox: KB-3-1 parental cell cytotoxicity; hit rate 1.4% among 400,000; Potency, µM (doses to about 46.1 µM), hits mostly cytotoxic; KB-3-1 viability, CellTiter-Glo ATP luminescence, 72 h; note: % is set by controls: 0 for no effect and ±100 for the full control effect; nearly all actives have a fitted effect of over 60% in size
#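 KB-3-1 parental drug-naive adenocarcinoma cells in DMEM/10% FBS, incubated 72 h at 37 C with pin-transferred compounds across a concentration series. Viability by CellTiter-Glo luminescence; concentration-response curves fitted after normalization.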
# MCF10A rerep: induces DNA re-replication in MCF 10a normal breast cells; MCF 10A DNA re-replication, Hoechst nuclear intensity, 48 h; Potency, µM (highest dose often 46.1 µM), for the others: at the highest dose activity, positive = re-replication, actives largely listed as activators; hit rate 2.9% among 350,000; AID 624296; note: % of control where 0% means no effect; nearly all actives have a fitted effect of over 50% in size
# SW480 rerep: induces DNA re-replication in SW480 colon adenocarcinoma cells; SW480 DNA re-replication, Hoechst DNA content imaging, 48 h; Potency, µM (top dose mostly 46.1 µM), inactives show top-dose re-replication activation, most hits filed as activators; hit rate 1.8% among 340,000; AID 624297; note: % of control where 0% means no effect; nearly all actives have a fitted effect of over 55% in size
#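 Readout is total intensity of Hoechst-stained nuclei, excited at 405 nm and collected at 500-530 nm. Compound treatment lasted 48 hr at 37 C in 5% CO2 before staining.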
# KB-V1 MDR tox: KB-V1 MDR subline cytotoxicity | KB-V1 MDR cells viability, CellTiter-Glo, 72 h | AID 1347076 | Potency, µM (doses to about 46.1 µM), actives largely listed as cytotoxic | hit rate 3.4% among 400,000; note: % is set by controls: 0 for no effect and ±100 for the full control effect; nearly all actives have a fitted effect of over 60% in size
#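 Readout: CellTiter-Glo luminescence, 10 min after addition. Cells: KB-V1 MDR subline, 72 h at 37 degrees C with compound. Analysis: corrected, normalized data fitted to concentration-effect curves.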
# * = called active by the depositor; i = inactive; ? = inconclusive; . = not tested or not shown; [ ] = another dose, or the depositor's remark. A selection: hits, their analogues and other compounds. The true share with any hit is near 7.9%. Calls come from the whole dose curve; as a rule, active = well fitted curve in the direction sought with a large enough effect; inconclusive = small, poorly fitted or top-dose-only effect, or another doubt; inactive = no such curve, though single readings can be large; an effect the other way counts as inactive or inconclusive. Potency is the fitted concentration of half-maximal effect.
SMILES,HT1080 IDH1KD tx,HT1080-NT tox,KB-3-1 cytotox,MCF10A rerep,SW480 rerep,KB-V1 MDR tox
CCN(CC)CC(O)Cn1c(C)c(-c2ccccc2)c2cc([N+](=O)[O-])ccc21 (configuration not stated),?,20.6µM*,?,?,?,i
CCCCCc1ccc(-c2ccc(C(=O)Oc3ccc(C(=O)OC)cc3)cc2)nc1,.,.,i,.,.,i
CN(C1CCCCC1)S(=O)(=O)c1ccc(NC(=O)c2ccc(Br)o2)cc1,-20.0%,-24.7%,i,?,0.7%,i
CN(CC(=O)Nc1cccc(F)c1)C(=O)CSc1ccc(Br)cc1,-4.3%,-10.3%,i,4.1%,-41.9%,i
CCOC(=O)Cn1c(=O)c2c(nc3n2CCCN3Cc2ccccc2)n(C)c1=O,10.6%,0.2%,i,-0.5%,0.9%,i
CCC(=O)N1CCN(c2ccc(NC(=O)c3ccc([N+](=O)[O-])o3)cc2Cl)CC1,7.31µM*,11.6µM*,?,?,2.3%,i
CCc1nnc(NC(=O)CSc2nc(-c3ccccc3)c(-c3ccccc3)o2)s1,14.3%,12.7%,5.17µM*,?,-10.8%,?
CCCn1c(=O)c2c(C(=O)OCC)cc(-c3ccco3)nc2n(CCC)c1=O,2.6%,3.2%,i,11.6µM*,-7.7%,18.4µM*
COCCN(C(=O)CCl)C(C(=O)NC1CCCCC1)c1ccccc1C (configuration not stated),13µM*,?,13µM*,?,13µM*,20.6µM*
COC(=O)[C@@]12C[C@@H](CC(=O)NCC34CC5CC(CC(C5)C3)C4)C(=O)N(Cc3cccc4ccccc34)C1=CCC(C)(C)C2,-11.9%,-22.3%,?,.,.,i
CCOC(=O)c1ccc(N2C(=O)c3n[nH]c(-c4cccs4)c3C2c2ccc(OC)cc2OC)cc1 (configuration not stated),.,.,?,.,.,25.9µM*
Cc1cc(C)nc(Sc2ccc(C=O)cc2[N+](=O)[O-])n1,12.1%,1.1%,i,0.0%,-6.9%,i
CC1CC(C)CN(S(=O)(=O)c2ccc(NC(=O)c3ccc(=O)[nH]c3)cc2)C1 (configuration not stated),5.17µM*,5.8µM*,4.61µM*,5.8µM*,?,i
Fc1ccc(C2CC(c3cccs3)=NN2c2ccccc2)cc1 (configuration not stated),-17.3%,?,i,3.55µM*,?,i
CN(CCC(=O)Nc1ccc(Cl)cc1)Cc1ccccc1,14.6µM*,20.6µM*,?,0.7%,-3.3%,i
CCOC(=O)c1c(NC(=O)c2cc3n(n2)C(C(F)(F)F)CC(c2ccccc2)N3)sc(C)c1C (configuration not stated),-2.3%,-0.2%,i,22.3%,16.4µM*,i
Cc1ccccc1OCC(=O)N/N=C/c1ccc2c(c1)OCCO2,-6.3%,-0.3%,i,11.6µM*,?,?
CC(=O)N1CCN(c2ccc(NC(=O)c3ccc([N+](=O)[O-])o3)cc2Cl)CC1,6.51µM*,3.26µM*,?,3.26µM*,?,?
O=C(COC(=O)c1c2c(nc3ccccc13)/C(=C\c1cccs1)CCC2)Nc1ccccc1,-28.0%,-12.3%,11.6µM*,?,13µM*,2.31µM*
COc1ccc(NC(=O)CN2CCN(CC(=O)Nc3ccccc3Cl)CC2)cc1Cl,-0.8%,-1.1%,i,10.6%,1.3%,?
COc1ccccc1NS(=O)(=O)c1ccc(-c2cnc(C3CC3)o2)cc1,0.731µM*,?,1.03µM*,?,0.0%,?
Oc1cccc(C=Nc2cccc3ccccc23)c1O,23.1µM*,18.4µM*,i,18.4µM*,18.4µM*,i
CCOc1ncccc1C(=O)NCc1ccccc1Cl,1.6%,-0.3%,i,0.92µM*,?,i
CC[C@]12CCCN3CCc4c(n(c5ccccc45)[C@@](O)(C(=O)OC)C1)[C@@H]32,-6.7%,-2.3%,i,10.7%,-0.7%,i
CCc1ccc(CNC(=O)c2cc3ccccn3n2)cc1,.,.,i,.,.,i
SMILES,HT1080 IDH1KD tx,HT1080-NT tox,KB-3-1 cytotox,MCF10A rerep,SW480 rerep,KB-V1 MDR tox
COc1ccc(-n2ncc3c2CC(C)(C)CC3NC(=O)c2c(C)cc(=O)oc2C)cc1 (configuration not stated),0.7%,-2.3%,i,7.4%,-3.7%,i
CC1=CN2C(=N)/C(=C/c3cn(CCCOc4ccccc4C)c4ccccc34)C(=O)N=C2S1,-0.5%,7.4%,i,21.6%,14.6µM*,i
COc1ccc(C(O)c2nc(-c3ccc(F)cc3OC)cs2)cc1 (configuration not stated),15.9%,-4.8%,i,.,.,i
Cn1nnnc1SCCNC(=O)C1CCC(=O)N(CCc2cccc(F)c2)C1 (configuration not stated),-1.3%,-7.8%,i,-2.9%,0.9%,i
COc1ccc(NC(=O)CCc2ccccc2)cc1S(=O)(=O)N1CCOCC1,11.5%,10.0%,i,6.0%,-8.5%,i
COc1ccc(NC(=O)CCS(=O)(=O)c2ccccc2Cl)cc1S(=O)(=O)Nc1ccc(Cl)cc1,?,?,i,16.4µM*,?,?
O=C(NCc1ccc2c(c1)OCO2)c1ccc(Br)cc1,-1.8%,-19.7%,i,-0.2%,-1.3%,i
COCCNC(=O)C1CCN(Cc2cccc(OCc3ccccc3)c2)CC1,-3.9%,2.0%,i,?,?,i
CCOC(=O)c1c(C)oc2c1c(CN1CCN(CCO)CC1)c(O)c1ccccc12,?,?,i,?,?,i
O=C(NC1CCCC1)C(c1ccc(F)cc1)N(Cc1ccc(F)cc1)C(=O)c1ccn[nH]1 (configuration not stated),-1.2%,-0.7%,?,?,-0.2%,i
OC1NC(=S)N(c2ccccc2)C1O (configuration not stated),4.2%,7.1%,i,-1.4%,-7.1%,i
COc1ccc(/C=N/N(C)C2=NS(=O)(=O)c3ccccc32)cc1,-9.2%,9.8%,i,4.4%,0.0%,i
CCCCCCC(=O)N(O)C1CC(=O)N(c2ccc(Br)cc2)C1=O (configuration not stated),15.8µM*,?,i,?,?,i
O=S(=O)(c1ccc(F)cc1)n1ccc(-c2cccc(OCc3c(F)cccc3Cl)c2)n1,-8.3%,-5.9%,?,2.3%,-0.1%,20.6µM*
Cc1c(C#N)c(NC(=O)CCl)n(Cc2cccs2)c1C,?,16.4µM*,?,?,5.8µM*,?
CCN1c2ccccc2NC2C1C(C(C)=O)C(=O)N2c1ccc(Cl)cc1 (configuration not stated),15.8µM*,?,i,2.91µM*,4.61µM*,i
Cc1ccc(C2=NC(=O)/C(=C/c3cc(O)c(O)c(Br)c3)S2)cc1,-16.5%,-11.1%,i,?,8.2µM*,?
